# Compounds with a hit are over-represented: about 5.7% of the library has one in this group of screens.
# GLP1R inv ag: acts as inverse agonist at human GLP-1 receptor. Potency, µM (doses to about 38.3 µM), without a hit: top-dose activity change, negative = inhibition, actives largely listed as inhibitors. hit rate 1.6% among 410,000. P43220. AID 624417. HEK293 GLP-1R CRE-luciferase, luminescence, 24 h; GLP-1R form is constitutively active; further: potency means the concentration at half of the fitted maximal effect; on the % scale 0 is the no-effect control and ±100 the full control effect; nearly all actives have a fitted effect of over 55% in size
# Target sequence (P43220 whole entry, looked up): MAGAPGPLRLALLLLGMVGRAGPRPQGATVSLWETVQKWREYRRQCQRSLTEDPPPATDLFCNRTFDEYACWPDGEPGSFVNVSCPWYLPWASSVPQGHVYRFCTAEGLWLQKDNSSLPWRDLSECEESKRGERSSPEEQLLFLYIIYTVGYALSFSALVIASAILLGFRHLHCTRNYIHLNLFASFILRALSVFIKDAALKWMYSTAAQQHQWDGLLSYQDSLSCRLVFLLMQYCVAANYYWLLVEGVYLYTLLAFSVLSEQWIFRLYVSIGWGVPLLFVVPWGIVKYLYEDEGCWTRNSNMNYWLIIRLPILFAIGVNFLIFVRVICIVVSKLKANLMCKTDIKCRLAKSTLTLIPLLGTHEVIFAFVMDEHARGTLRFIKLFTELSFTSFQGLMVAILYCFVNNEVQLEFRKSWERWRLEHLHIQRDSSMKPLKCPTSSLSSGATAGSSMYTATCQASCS
#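 HEK293 cells stably co-expressing a cAMP-responsive luciferase reporter and constitutively active GLP-1R were seeded, incubated 12 h, then exposed to compounds for 24 h at 37 C. Luminescence was read 12 min after detection reagent; inverse agonists lower signal.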
# GLP1R cytotox: cytotoxic in the GLP-1 receptor inverse agonist counter-screen; Potency, µM (highest dose often 38.3 µM), without a hit: at the top dose activity change, negative = inhibition, hits mostly inhibitors; HEK293 cAMP-luciferase reporter cells, luminescence, 24 h; hit rate 0.13% among 410,000; AID 624418;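 further: loss of luciferase light is scored as toxicity; potency means the concentration at half of the fitted maximal effect; on the % scale 0 is the no-effect control and ±100 the full control effect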
#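 1536-well qHTS counterscreen of the MLSMR; 200 cells/uL, 12 h pre-incubation, 23 nL cpd, 24 h at 37 deg C 5% CO2, luciferase detection reagent, 12 min RT, luminescence. Inhibition = undesired.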
# GLP-1R agonist: GLP-1 receptor (human) agonism | AID 624172 | HEK293 GLP-1R CRE-luciferase, luminescence, 4-6 h; cells express a hypersensitive GLP-1R form | P43220 | hit rate 0.007% among 380,000 | Potency, µM (top dose mostly 45.6 µM), inactives show at the top dose activation, hits mostly activators; further: potency means the concentration at half of the fitted maximal effect; % of control where 0% means no effect
# D3 antag: antagonists of human D3 dopamine receptor | max response, negative = inhibition, % | P35462 | AID 652054 | hit rate 2.5% among 360,000 | D3R cells, DiscoveRx beta-arrestin luminescence, antagonist mode; stronger effect = lower value; in the data active means max response below about -50%; inconclusive means no clear call, values can overlap the other calls; further: on the % scale 0 is the no-effect control and ±100 the full control effect
#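 Cells expressing the human receptor were seeded at 1500 cells/well, incubated overnight at 37 degrees C in 5% CO2, then exposed to library compounds with dopamine controls for 90 minutes at 37 degrees C before luminescent detection.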
# ClpP mod: qHTS Assay for Activators of ClpP; ATP-dependent Clp protease proteolytic subunit (Bacillus subtilis (strain 168)), P80244; purified B. subtilis ClpP, FRET peptide cleavage, 20 min; Potency, µM (highest dose often 57.5 µM), for the others: top-dose activity change, negative = active; hit rate 1.9% among 340,000; active means well fitted falling curve with a large enough effect; inconclusive means small, poorly fitted or top-dose-only effect; inactive means no such curve, though single readings can be large or run the other way; further: potency means the concentration at half of the fitted maximal effect; the source files actives as falling curves though it sought activators and does not explain the sign; nearly all actives have a fitted effect of over 65% in size
# Target sequence (P80244 whole entry, looked up): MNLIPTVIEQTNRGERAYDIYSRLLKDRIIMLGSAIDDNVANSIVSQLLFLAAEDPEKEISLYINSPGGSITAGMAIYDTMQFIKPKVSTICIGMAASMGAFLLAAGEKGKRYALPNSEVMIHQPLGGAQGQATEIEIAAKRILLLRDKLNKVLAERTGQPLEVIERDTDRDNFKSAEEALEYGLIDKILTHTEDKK
#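 Buffer: 100 mM Tris/HCl pH8, 100 mM KCl, 0.05% low protease BSA, 2.5% glycerol, 0.01% Tween-20. ClpP 10 microg/mL final; 20 min RT; delta FRET normalized to ADEP and DMSO controls.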
# D3 ag: activates the human D3 dopamine receptor. D3R DiscoveRx beta-arrestin cells, luminescence, 90 min. hit rate 0.58% among 410,000. max activation, %. P35462. AID 652048; in the data active means max activation above about 30%; further: 0% is about no effect
#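 Cells at 1500/well, incubated overnight, then treated with pinned compounds (dopamine as control) for 90 min at 37 degrees C. DiscoveRx reagent added for 30 - 60 minutes at room temperature; luminescence read.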
# * hit, by the source's call; ? = inconclusive; · = no result shown. Unless noted, the call rests on the fitted dose curve; in most records, active means well fitted curve in the direction sought with a large enough effect; inconclusive means small, poorly fitted or top-dose-only effect, or another doubt; inactive means no such curve, though single readings can be large; an effect the other way counts as inactive or inconclusive.
SMILES,GLP1R inv ag,GLP1R cytotox,GLP-1R agonist,D3 antag,ClpP mod,D3 ag
CC(C)c1nnc(NC(=O)CCC(=O)N2CCN(c3ccccn3)CC2)s1,3%,20%,-10%,20,?,1
CC(C)(C)OC(=O)N1CCC(NC(=O)c2nc[nH]c2C(=O)N2CCN(c3ccccc3)CC2)CC1,-13%,8%,1%,9,1%,51*
Cc1ccc(NC(=O)Cn2cc(C(=O)c3ccco3)c3ccccc32)cc1C,?,-9%,·,·,19%,11
CC1CCCN(C(=O)c2cc3ccc4cccnc4c3[nH]2)C1 (stereo not drawn),6.3µM*,-2%,·,·,-2%,-21
COc1cccc(Cn2c3ccc(NC(=O)Cc4cc(OC)ccc4OC)cc3c(=O)n2C)c1,?,-23%,-2%,12,4%,3
Cc1nc(SCC(=O)N2c3ccccc3Sc3ccccc32)n[nH]1,-11%,1%,-2%,-57*,-3%,-7
c1ccc2c(c1)OCC(c1nnc3sc(-c4cnccn4)nn13)O2 (stereo not drawn),0%,-1%,-5%,21,1%,30*
C[C@H](CO)N1C[C@H](C)[C@H](CN(C)C(=O)Nc2ccc(F)cc2)OCc2ccccc2-c2c(n(C)c3ccccc23)C1=O,10µM*,-22%,-1%,-28,-3%,-7
Cc1cccc(C(=O)OCC(=O)NC(=O)NC2CCCCC2)c1,-13%,-13%,-7%,-117*,-1%,3
COc1cccc2c1Oc1ncccc1N(c1ccc(C(=O)NCc3ccccc3C)s1)C2,-19%,2%,·,·,32µM*,8
Cc1ccc(C)c(NC(=S)NC(NC(=O)Cc2cccc3ccccc23)C(Cl)(Cl)Cl)c1 (stereo not drawn),?,6.3µM*,-36%,-50*,2%,6
CN(CC(=O)Nc1cccc(Cl)c1)S(=O)(=O)/C=C/c1ccccc1,10µM*,-19%,15%,19,-2%,2
Cc1cc(C)cc(OCC(=O)Nc2ccc(N3CCN(C(=O)c4ccco4)CC3)cc2)c1,-45%,-22%,-2%,28,0%,37*
CCCSc1nnc(NC(=O)c2cc(=O)c3ccccc3o2)s1,18%,2%,·,·,3%,-7
CC(/C=C/c1ccccc1)=N/NC(=O)c1cccc(Br)c1,?,?,3%,-53*,·,-7
COc1cc(NC(=O)CN2C(=O)C(c3ccc(C)cc3)=NC23CCCCC3)cc(OC)c1,10µM*,-16%,·,·,0%,8
CCOC(=O)C1=C(COC(=O)CCOc2ccccc2C)NC(=O)NC1C (stereo not drawn),7%,3%,1%,-65*,-3%,-13
COc1ccc(CCCNC(=O)C2(C)Cc3c(-c4cccc(C(N)=O)c4)ccnc3O2)cc1 (stereo not drawn),?,?,-5%,-21,-5%,1
CCc1ccc2c(CN3CCc4cc(OC)c(OC)cc4C3)cc(=O)oc2c1,17%,4%,11%,-20,0%,31*
Cc1ccsc1C(=O)N/N=C/C=C/c1ccccc1[N+](=O)[O-],5%,-31%,6%,-85*,-1%,-6
CCCCN1C(=O)c2[nH]nc(-c3ccccc3O)c2C1c1ccc(C(C)(C)C)cc1 (stereo not drawn),5%,-9%,·,·,-1%,9
O=C(CSc1oc(-c2ccco2)nc1S(=O)(=O)c1ccc(Br)cc1)c1ccc(Cl)cc1,?,12%,·,·,-1%,9
Cc1cccc(C(=O)Nc2ccc(C(=O)/C=C/c3cccnc3)cc2)c1,14%,-22%,20%,-81*,7%,-12
CCOC(=O)c1c(C)[nH]c(C(=O)OCC(=O)Nc2sccc2C(N)=O)c1C,11µM*,?,-23%,141,-2%,28
CCc1ccc(CN(Cc2cn[nH]c2-c2ccc(OC)cc2)C(=O)Nc2ccc(Br)cc2)cc1,?,-19%,·,·,1%,17
SMILES,GLP1R inv ag,GLP1R cytotox,GLP-1R agonist,D3 antag,ClpP mod,D3 ag
Cc1ccc(C)c(NC(=S)NC(NC(=O)N(C)C)C(Cl)(Cl)Cl)c1 (stereo not drawn),0%,-17%,-2%,-25,1%,4
Cc1ccc(CN(Cc2ccco2)C(=O)c2cccc(C)c2)cc1,11µM*,1%,·,·,-4%,-2
COc1ccc(S(=O)(=O)N2CCN(Cc3nc4ccc(C)cc4o3)CC2)cc1,1%,9%,·,·,-2%,0
COc1cccc(CNC(=O)C2CCN(C(=O)c3sccc3-n3cccc3)CC2)c1,8%,-7%,·,·,-2%,7
COc1ccc(OC)c(/C=C2\C=Cc3ccccc32)c1,·,·,·,·,-16%,·
O=C(Nc1ccc2nc(SCCOc3ccccc3Cl)sc2c1)c1cccs1,?,-3%,·,·,11µM*,0
COC(=O)c1c(-c2ccc(Cl)cc2)noc1N1CCN(c2ccc(OC)cc2)CC1,-4%,0%,·,·,0%,69*
O=C(C[C@H]1C/C=C\C[C@H](NC(=O)OCC2c3ccccc3-c3ccccc32)C(=O)OC[C@H](Cc2ccccc2)NC1=O)N[C@H](CO)Cc1ccccc1,-21%,0%,8%,-51*,2%,-19
OC1(c2ccc(F)cc2)CCN(Cc2nnnn2Cc2cccs2)CC1,0%,-14%,0%,-86*,0%,-4
CCCCn1c(O)c2n(c1=O)Cc1ccccc1N=C2c1ccc(C)cc1,10%,4%,-2%,19,1%,12
COc1ccc(NC(=O)N2c3ccc(OC)cc3C(C)=CC2(C)C)cc1,29%,16%,-4%,-3,4%,-1
O=C(O)CCc1ccc(-c2ccc(Cl)cc2)n1CCC(=O)O,-9%,2%,0%,8,-5%,3
CC(=O)/C(=N\Nc1ccccc1Cl)Sc1nnc(-c2ccccc2)n1-c1ccccc1,0%,14%,11%,0,1%,-8
CCCNC(=O)Nc1nc2ccccc2s1,?,-13%,-1%,-1,0%,1

# Screens from PubChem.
